Bioassay records deposited in PubChem BioAssay by Johns Hopkins Ion Channel Center.
KCNQ2 pot = potentiators of rat KCNQ2 potassium channel; CHO-K1 KCNQ2, FluxOR thallium flux fluorescence; active compounds read high; Potassium voltage-gated channel subfamily KQT member 2 (Rattus norvegicus), O88943; AID 2239, 2010; B-score at 10 µM; 310,000 compounds, 0.54% hits;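 active means fluorescence ratio B-score at least 3 SD of library B-scores, with initial fluorescence B-score within 3 of them, cut at about 5.3 in these data; same plate scores as AID 2156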;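 further: B-score of peak minus minimum over baseline fluorescence ratio after K+ and Tl+ stimulus; positive B-score means potentiation of KCNQ2 with more thallium influx and brighter signal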
KCNQ2 inh = rat KCNQ2 potassium channel inhibitors, primary screen, cell-based, CHO-K1, FluxOR thallium flux, B-score; 310,000 compounds, 1.1% hits; Potassium voltage-gated channel subfamily KQT member 2 (Rattus norvegicus), O88943; 20 min; active compounds read low; AID 2156, 2009; B-score at 10 µM;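 active means fluorescence ratio B-score at most minus 3 library SDs, with starting brightness B-score within 2 library SDs, cut at about -5.5 in these data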
Kir21 conf inh = mouse Kir2.1 channel blockers, retest, confirmation, cell-based, FluxOR thallium flux, duplicate | Kir2.1-expressing cells, FluxOR thallium flux fluorescence; active compounds read low | 2,300 compounds, 41% hits | Tl flux remaining, % of negative control (active compounds read low), % at 10 µM | shares compounds with KCNQ2 pot | AID 2032, 2009;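 active means Primary-screen hit whose thallium flux fell at least 3 control SD below untreated wells in both duplicates, with normal baseline fluorescence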;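 further: 0% = blank wells without stimulus and 100% = stimulated no-compound controls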
HEK293 ctr = alters thallium flux in parental HEK293 cells, Kir2.1 counter-screen; FluxOR signal as % of negative control (100 = no effect), % at 10 µM; AID 2105; 2,300 compounds, 19% hits; FluxOR thallium flux fluorescence; 0% = unstimulated blank wells; shares compounds with KCNQ2 pot;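 active means dye signal at least 3 control SD above or below untreated wells in both duplicates, raw fluorescence within 3, either direction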;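 further: percent is based on the flux ratio of peak minus minimum fluorescence over baseline F0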
CHO-K1 Tl ctr = nonspecific thallium flux increase in parental CHO-K1, confirmation, counter-screen for KCNQ2 potentiator project, cell-based, FluxOR thallium flux, duplicate; shares compounds with KCNQ2 pot; parental CHO-K1 cells, FluxOR thallium flux fluorescence; zero = vehicle mean+3SD, 100% = vehicle-minus-blank window; activity increase over 3SD of controls, % at 10 µM; 1,200 compounds, 43% hits;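 active means signal rise of at least 3 SD above the untreated control mean, in both duplicate wells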;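 further: counter screen of KCNQ2 potentiator hits so any rise reflects channel-independent effects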
KCNQ1 pot spec = human KCNQ1 channel potentiation off-target, confirmation, selectivity assay for KCNQ2 potentiator project, cell-based, CHO, FluxOR thallium flux; AID 2283, 2010; shares compounds with KCNQ2 pot; CHO KCNQ1 stable, FluxOR thallium flux fluorescence; beyond 3SD, as % of vehicle-control signal; 1,200 compounds, 28% hits; activation over 3SD threshold, % at 10 µM;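 active means fluorescence ratio rise of at least 3 SD of vehicle wells above their mean, in both replicate wells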;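 further: 0% = vehicle mean plus 3 SD and 100% = vehicle minus unstimulated blank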
KCNQ2 pot conf = rat KCNQ2 channel potentiators, confirmation, cell-based, CHO, FluxOR thallium flux, duplicate | shares compounds with KCNQ2 pot | CHO-KCNQ2 cells, FluxOR thallium flux fluorescence | potentiation, less the hit threshold, % at 10 µM | 1,200 compounds, 68% hits | AID 2287, 2010;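 active means fluorescence ratio rising 3 SD or more over the vehicle control mean in both replicates, plus primary screen hit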;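 further: peak minus minimum thallium fluorescence divided by baseline after K/Tl stimulus; 0% = vehicle mean plus 3 SD and 100% = vehicle minus unstimulated blank difference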
Kir21 spec = mouse Kir2.1 channel activation off-target, confirmation, selectivity assay for KCNQ2 potentiator project, cell-based, HEK293, FluxOR thallium flux; shares compounds with KCNQ2 pot; HEK293 Kir2.1, FluxOR thallium flux fluorescence; activity over 3SD threshold, % at 10 µM; 1,200 compounds, 2% hits; AID 2345, 2010;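 active means fluorescence ratio rise of at least 3 SD above the vehicle-control mean, seen in both replicates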;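 further: 0% = vehicle mean plus 3 SD and 100% = vehicle minus no-stimulus blank window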
KCNQ2 W236L MoA = potentiators of retigabine-insensitive KCNQ2 W236L, mechanism study for KCNQ2 potentiator project, cell-based, rat KCNQ2 W236L, CHO, automated patch clamp; current increase over 3SD of negative controls (%), active compounds read high, % at 25 µM; automated patch clamp current; shares compounds with KCNQ2 pot; AID 2558, 2010; 940 compounds, 10% hits;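 active means current increase at least 3 SD of the untreated controls above them in both duplicate recordings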
* hit, by the source's call; i = inactive; / = not tested or not shown. Sampled rows, rich in hits. Any-hit rate of the full collection: about 1.6%.

SMILES | KCNQ2 pot | KCNQ2 inh | Kir21 conf inh | HEK293 ctr | others
Clc1ccc(CNCCc2ccc3c(c2)OCO3)cc1 | / | i | 28%* | i
CN(C)CCSC1c2ccccc2CSc2ccccc21 (configuration not stated) | / | i | / | /
CCOP(=O)(OCC)C1(C(=O)O)CCCC1 | 0.82 | i | / | /
Fc1ccc(CCNCc2ccc(Cl)c(Cl)c2)cc1 | / | i | 24%* | i
O=c1c2ccccc2nc(-c2cccs2)n1-c1ccccc1 | / | i | / | /
Cc1cc(OCC(=O)N2CCC(C(N)=O)CC2)c2c3c(c(=O)oc2c1)CCCC3 | / | i | / | /
Clc1cccc(CNCCc2ccc3c(c2)OCO3)c1 | / | i | / | /
COc1ccc(NC(c2ccccc2F)P(=O)(Oc2ccccc2)Oc2ccccc2)cc1 (configuration not stated) | / | i | / | /
CN1CCN(CC(=O)Nc2ccc([N+](=O)[O-])cc2C(=O)c2ccccc2)CC1 | 3 | i | / | /
c1ccc(CNCCc2c[nH]c3ccccc23)cc1 | / | i | / | /
COc1cc(CC(C)N)c(OC)cc1I (configuration not stated) | 0.68 | i | / | /
COc1ccc(CN2CCCC(C(=O)c3ccc(Cl)cc3)C2)c(O)c1 (configuration not stated) | / | i | 68%* | i
Nc1ccc(CCN2CCN(c3cccc(C(F)(F)F)c3)CC2)cc1 | 0.04 | i | / | /
CCN1CCC(NCC2CCCCC2)CC1 | 2.1 | i | / | /
